Source: PubChem (several laboratories)
An excerpt weighted towards active compounds, which were near 4.1% of everything screened.
RecA splice inh: blocks M. tuberculosis RecA intein splicing | inhibition, % (no concentration beside the values) | cell-free RecA intein splicing, fluorescence | actives 0.75% (n = 290,000) | AID 2221; in the data active = inhibition above about 30%;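 note: 0% = vehicle wells and 100% = reference inhibitor control wells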
UGM FP inh: Mtb UDP-galactopyranose mutase inhibition. purified UGM, fluorescence polarization probe displacement. actives 0.06% (n = 320,000). P9WIQ1. AID 504406. inhibition, % at 10 µM; in the data active = inhibition above about 10%, passing the limit was not always enough
Vc quorum ag: inducers of Vibrio cholerae quorum light production without autoinducers | V. cholerae BH1578 lux reporter, luminescence, 6 h | activation, % at 18.7 µM | actives 0.16% (n = 350,000) | AID 588436; in the data active = activation mostly above about 9.7%, no sharp cut-off
Rv3671c protease: inhibitors of M. tuberculosis serine protease Rv3671c; inhibition, % at 5.96 µM; P9WHR9; AID 2606; actives 0.048% (n = 320,000); in the data active = inhibition above about 38%;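 note: extracellular domain of Rv3671c used as enzyme; 0% = enzyme with DMSO and 100% = no enzyme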
GDH-TPI counter-1: GDH-TPI coupled enzyme inhibition counter-screen; inhibition, % at 4.8 µM; AID 588335; actives 1.2% (n = 360,000); GDH-TPI coupled enzyme counterscreen, NADH absorbance; in the data active = inhibition above about 30%;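 note: 0% = DMSO wells and 100% = wells lacking the enzyme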
Mtb FBA inh: inhibits M. tuberculosis FBA enzyme. purified M. tuberculosis FBA, fluorescence read-out. inhibition, % at 1 µM. actives 2.3% (n = 360,000);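 note: 0% = vehicle and 100% = reference inhibitor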
Mtb FBA inh conf: Mtb FBA inhibition, confirmed. shares compounds with Mtb FBA inh. purified M. tuberculosis FBA, fluorescence read-out. inhibition, % at 1 µM. actives 78% (n = 5,600). AID 651616;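 note: 0% = vehicle wells and 100% = reference inhibitor wells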
GDH-TPI counter-2: counter-screen for M. tuberculosis FBA inhibitors: GDH-TPI coupled enzyme inhibition; actives 81% (n = 5,600); inhibition, % at 1 µM; GDH-TPI coupled enzyme counterscreen, fluorescence; shares compounds with Mtb FBA inh; in the data active = inhibition above about 10%
GDH-TPI DR: inhibits GDH-TPI coupling enzymes in dose response; shares compounds with Mtb FBA inh; GDH-TPI coupled enzyme assay, fluorescence, artifact counterscreen; IC50, µM; actives 79% (n = 170); call rule not given here
Starred values were filed as active, the others as inactive; i = inactive; . = not tested or not shown; + = active, no number. Cut-off read from the data, not from the text of the source, unless noted: active = inhibition above about 27%; inactive = the rest.

SMILES | RecA splice inh | UGM FP inh | Vc quorum ag | Rv3671c protease | GDH-TPI counter-1 | Mtb FBA inh | Mtb FBA inh conf | GDH-TPI counter-2 | others
O=C(CCCN1C(=O)/C(=C/c2ccccc2)SC1=S)Nc1ccccc1O | 0 | -1 | 0 | -16 | 20 | -3 | . | .
CC(Nc1oc(-c2ccco2)nc1C#N)c1ccccc1 (stereo unspecified) | 3 | 1 | 0 | -11 | 13 | 49* | 0 | -3
COc1ccc2[nH]c3c(c2c1)CCN1C(=O)C(CC(=O)NCc2ccco2)C[C@H](C(=O)N(C(C)C)C(C)C)[C@@]31C (stereo partly specified) | . | . | 0 | . | 7 | 0 | . | .
CCCCc1cc(=O)oc2cc(C)cc(OCC(=O)NC(Cc3ccc(Cl)cc3)C(=O)O)c12 (stereo unspecified) | -1 | 2 | 0 | -9 | 7 | 63* | 105* | 68*
CCc1cc(=O)oc2cc(C)cc(OCC(=O)NCC(O)c3ccccc3)c12 (stereo unspecified) | -3 | -3 | i | 2 | 3 | 56* | 198* | 168*
COc1ccc(S(=O)(=O)N(CC(=O)NCC2CCCO2)Cc2ccccc2)cc1C (stereo unspecified) | -6 | 2 | 0 | -1 | -3 | 3 | . | .
CCOc1ccc(NC(=S)NC(=O)c2cccnc2)c([N+](=O)[O-])c1 | 0 | 5 | i | 2 | 8 | -2 | . | .
C=CCN(C(=O)COc1ccccc1)c1nnc(-c2ccncc2)s1 | 1 | -1 | -10 | -5 | 15 | 41* | 95* | 70*
CCCc1cc(=O)oc2cc(OCc3ccc(C(=O)O)o3)ccc12 | 1 | 1 | 1 | 4 | 13 | 36* | 17 | 1 | GDH-TPI DR=4.8*
O=C(Nc1ccccn1)c1cc(-c2ccc(Cl)s2)nc2ccccc12 | . | -1 | i | -29 | 5 | 22 | . | .
Cc1ccn2c(c1)nc(=O)c1cc(S(=O)(=O)N3CCOCC3)ccc12 | 0 | 0 | 0 | 3 | 10 | 79* | 153* | 109*
Cc1[nH]c2c(C)cccc2c1CCNC(=O)c1ccc2c(c1[N+](=O)[O-])C(=O)c1ccccc1C2=O | 8 | 3 | 11 | 21 | 4 | -2 | . | .
CN(C)c1ccc(CNc2nc3cc(-c4ccc(F)cc4)sc3c(=O)n2C)cc1 | . | . | -1 | . | 0 | 1 | . | .
Cc1cc(C)c(OCC(=O)OCC(=O)N2c3ccccc3CC2C)c(C)c1 (stereo unspecified) | 7 | -2 | -1 | 1 | 0 | 1 | . | .
Cc1ccc(C(=O)O)cc1NS(=O)(=O)c1ccc2c(c1)oc(=O)n2C | 0 | 0 | i | . | 6 | 4 | . | .
CCC(=O)NCCCNc1nc2c(C)cccc2cc1C#N | . | 2 | 0 | 3 | -3 | 38* | 142* | 102*
C[C@H]1CN([C@@H](C)CO)C(=O)CCCn2nncc2CO[C@@H]1CN(C)S(=O)(=O)c1ccccc1 | . | . | 0 | . | 13 | 3 | . | .
CCOC(=O)Oc1ccc2c(=O)c(Oc3cccc(C)c3)coc2c1 | 0 | -1 | 0 | 4 | 16 | 16 | . | .
CCOC(=O)C(=O)C1=CN(Cc2ccccc2)C=C(C#N)C1 | -4 | 0 | 0 | -15 | 16 | 29* | 98* | 70*
CC1=CC(c2ccc(Cl)cc2)n2ncnc2N1 (stereo unspecified) | 1 | 1 | 1 | 5 | 6 | 17 | . | .
Cc1ccc(NS(=O)(=O)c2ccc(NC(=O)C(C)Sc3ccc(Cl)cc3)cc2)c(C)c1 (stereo unspecified) | 6 | 0 | i | -207 | 2 | 81* | 2 | -3
Cc1cc(OCC(=O)N2CCC(O)CC2)c2c(C)cc(=O)oc2c1 | -2 | -2 | 0 | 10 | 4 | 100* | 142* | 105*
OCCCNc1ncnc2sc3c(c12)CCN(Cc1ccccc1)C3 | -18 | 1 | 0 | 6 | 11 | 72* | 76* | 62*
COc1ccc(OCc2nnc(SCC(=O)Nc3ccccc3Cl)o2)cc1 | 1 | 1 | 0 | 4 | -10 | 0 | . | .
COc1cccc(/C=C/c2[nH]c(=O)[nH]c(=O)c2[N+](=O)[O-])c1O | -2 | 2 | -2 | 6 | 14 | -5 | . | .
SMILES | RecA splice inh | UGM FP inh | Vc quorum ag | Rv3671c protease | GDH-TPI counter-1 | Mtb FBA inh | Mtb FBA inh conf | GDH-TPI counter-2 | others
COc1cc(C(=O)OCC(=O)Nc2cccc(S(=O)(=O)N3CCCC3)c2)ccc1OCC(C)C | 3 | 4 | i | -33 | 12 | -1 | . | .
Nc1nc2n(n1)C(c1cccs1)CC(c1ccc(Br)cc1)N2 (stereo unspecified) | 3 | 0 | -3 | -7 | 8 | 48* | 16 | 9 | GDH-TPI DR=7.8*
CCN(CC)CCN(Cc1cc2cc3c(cc2[nH]c1=O)OCO3)C(=S)NC | . | 0 | i | -3 | 23 | 102* | 64* | 55*
CCn1cc(/C=C(\NC(=O)c2ccccc2OC)C(=O)NCCCn2ccnc2)c2ccccc21 | 3 | 1 | -1 | -2 | 25 | -5 | . | .
Cc1cc2nn(-c3ccc(F)cc3)nc2cc1N | -33 | 1 | 0 | -2 | 46* | 54* | 179* | 136*
O=C(Nc1nnc(-c2ccccn2)o1)c1cccc(Cl)c1 | -1 | 1 | i | -8 | 13 | -3 | . | .
CCN(C(=O)c1cc2c(=O)[nH]c3ccc(C)cc3c2s1)c1ccc(OC)cc1 | 2 | 0 | -1 | -9 | 1 | -1 | . | .
CCCn1c(SCC(=O)Nc2c(C)cccc2CC)nnc1C(C)C | 0 | -1 | i | 1 | 4 | 39* | 118* | 111*
COc1cc(C(=O)O)ccc1OCC(=O)N1CCOCC1 | 2 | -2 | . | 5 | 5 | 0 | . | .
CCOCCCNC(=O)C(NC(=O)CNC(C)=O)c1ccc(Cl)cc1 (stereo unspecified) | 1 | 1 | 0 | 7 | -6 | 0 | . | .
O=C(COc1ccc2c3c(c(=O)oc2c1)CCCC3)NCCCN1CCCC1=O | -2 | -2 | 0 | 0 | 14 | 62* | 92* | 79*
CN(C)[C@H]1CCN([C@@H]2CS(=O)(=O)N[C@H]2COCc2ccccc2)C1 | . | . | . | . | . | -3 | . | .
COc1cc(OC)cc(-c2c(-c3cccs3)c3cc(-c4ccc5[nH]ccc5c4)ccc3n2C)c1 | . | -2 | -5 | 6 | 19 | 35* | 97* | 66*
O=C(O)c1cc(S(=O)(=O)O)cc(Nc2c3ccccc3nc3ccccc23)c1O | -11 | 1 | 1 | 3 | -3 | 43* | 40* | 34*
CC1=C(C(=O)N(C(C)C)C(C)C)CC(CC(=O)NCCCCc2ccccc2)C(=O)N1Cc1ccc(F)cc1 (stereo unspecified) | . | . | . | . | . | -3 | . | .
O=C(Nc1ncc2c(n1)-c1ccccc1OC2)c1cccc([N+](=O)[O-])c1 | 1 | -1 | 0 | 8 | 1 | 12 | . | .
CC1=NN(c2cc(Cl)c(S(=O)(=O)O)cc2Cl)C(=O)C1 | . | . | i | . | 13 | -1 | . | .
OCCCNc1ncnc2oc(-c3ccccc3)c(-c3ccccc3)c12 | -1 | -2 | 0 | . | 11 | 89* | 98* | 79*
